Assay outcomes from PubChem BioAssay.
CF NFkB inh – inhibitors of PAF-induced NF-kB signaling, primary screen, cell-based, GFP fluorescence, uHTS | KKLEB NF-kB-GFP reporter, GFP fluorescence overnight | 360,000 compounds, 0.86% hits | inhibition, % at 5 µM;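 active means at least 50% inhibition at 5 µM, scaled per plate between neutral and stimulator controls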;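 further: PAF is a Pseudomonas aeruginosa culture filtrate used as stimulus; plate controls were PAF-stimulated DMSO wells for no effect and unstimulated DMSO wells for full effect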
KKLEB cytotox – cytotoxicity in KKLEB CF airway cells, primary screen, cytotoxicity control for CF NF-kB inhibitor project, cell-based, uHTS, fluorescence assay plates | AID 602141, 2011 | 360,000 compounds, 0.36% hits | KKLEB CF airway cells viability, ATPlite luminescence, overnight; stronger effect = lower value; cells stimulated with P. aeruginosa culture filtrate | activity change (cytotoxicity), % at 5 µM;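 active means corrected activity change at or below -50% at 5 µM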
Peg3 prom inh-1 – Peg3 promoter-driven luciferase inhibitors, primary screen, cell-based, HeLa, luciferase luminescence. HeLa PEG-Prom luciferase reporter, overnight. inhibition, % at 20 µM. 360,000 compounds, 1.7% hits. AID 588405, 2011;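 active means inhibition of at least 50% at 20 µM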
Shn3 3UTR inh – reduction of Shn3 3'UTR firefly luciferase signal, primary screen, Schnurri-3 inhibitor project, cell-based, Clone20 osteoblasts, set 2 | Clone20 osteoblast Shn3 3'UTR firefly luciferase, 24 h | inhibition, % at 12.5 µM | 360,000 compounds, 0.52% hits | AID 588674, 2011;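 active means mean inhibition of at least 75% with every replicate also reaching 75%; inconclusive means mean inhibition at least 75% but some replicate below; inactive means mean inhibition below 75%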;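 further: 0% = median of neutral control wells and 100% = pilot-screen positive control compound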
MITF TRPM1 inh – inhibitors of MITF-dependent TRPM1 promoter reporter, primary screen, cell-based, SK-MEL-5, single point, luciferase; SK-MEL-5 TRPM1 promoter luciferase, 24 h; AID 488899, 2010; 330,000 compounds, 0.83% hits; inhibition, % at 12.5 µM;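 active means mean inhibition across replicates of 60% or more, whatever share of single replicates reaches that level; inconclusive means some that reach 60%, reason not given; inactive means mean inhibition across replicates below 60%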
LMP1 NFkB inh – EBV LMP1-driven NF-kappaB luciferase reporter inhibitors, primary screen, cell-based, luminescence, single point | LMP1-induced NF-kappaB luciferase reporter cells | inhibition, % at 12.5 µM | 350,000 compounds, 0.69% hits | AID 504558, 2011; in the data active means inhibition above about 41%; inconclusive means no clear call, values can overlap the other calls;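 further: 0% = neutral control wells and 100% = reference inhibitor control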
Peg3 prom inh-2 – Peg3 promoter reporter inhibitors, retest, confirmation, cell-based, HeLa, luciferase reporter, single concentration; shares compounds with Peg3 prom inh-1; HeLa PEG-Prom luciferase reporter, luminescence, overnight; inhibition, % at 20 µM; 1,300 compounds, 84% hits; AID 602417, 2012;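 active means at 20 µM dose, 40% or more inhibition averaged across four replicates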
An asterisk follows results filed as active; ? = inconclusive; nt = not tested or not shown. The list is not random: actives were taken first. Their share in the collection is about 2.9%.

SMILES	CF NFkB inh	KKLEB cytotox	Peg3 prom inh-1	Shn3 3UTR inh	MITF TRPM1 inh	LMP1 NFkB inh	Peg3 prom inh-2
CC(C)(C)c1ccc(C(=O)N2CCC2(C)C(=O)NCC(F)(F)F)cc1 (centres undefined)	-10	-2	10	9	nt	nt	nt
Cc1ccccc1NC(=O)C(=Cc1ccc(C(=O)O)cc1)C(=O)Nc1ccccc1C	0	-44	59*	43	48	9	50*
COC(=O)c1c(NC(=O)c2ccc([N+](=O)[O-])o2)sc2c1CCN(C(C)C)C2	75*	-29	94*	4	63*	39	69*
CC[n+]1ccccc1/C=C/c1ccc(N(C)C)cc1	-34	9	5	80	42	9	nt
N=c1n(CCN2CCCC2)c2ccccc2n1CC(O)c1ccc(Cl)c(Cl)c1 (centres undefined)	20	-22	115*	15	99*	34	98*
COc1cc(N)c(C(=O)c2nccc3cc(OC)c(OC)cc23)cc1OC	-11	-3	5	15	-4	-19	nt
CCOc1ccc(OCC(O)CNC2CCN(Cc3ccccc3)CC2)cc1 (centres undefined)	11	-7	10	-10	0	0	nt
Cc1ccc(C)c(NC(=S)NC(NC(=O)N(C)C)C(Cl)(Cl)Cl)c1 (centres undefined)	9	3	6	-1	-7	-1	nt
O=c1[nH]c(Sc2ccc([N+](=O)[O-])cc2[N+](=O)[O-])nc2ccccc12	22	-28	-58	2	7	-6	nt
CN1OC[C@@H]2CN(C(=O)C(C)(C)C)[C@H](c3ccc(-c4cccnc4)cc3)C[C@@H]21	-14	7	7	-1	nt	nt	nt
CC(=C/c1ccccc1)/C=N/NC(=O)c1nnn(-c2nonc2N)c1CN1CCC(C)CC1	-3	-1	24	7	2	0	nt
Cc1ccc(NC(=O)c2nc[nH]c2C(=O)NC2CCN(C(=O)OC(C)(C)C)CC2)cc1	5	-1	19	9	6	2	nt
O=C1CN(C(=O)CN2CCN(S(=O)(=O)c3ccccc3F)CC2)c2ccccc2N1	-31	0	-1	-5	nt	0	nt
CCCCCCCCNCCS(=O)(=O)NCc1ccc(OC)cc1	-14	-3	56*	-27	-4	1	68*
O=C(CCSc1nc2ccccc2s1)N/N=C/c1c(O)ccc2ccccc12	10	1	54*	87*	41	-10	59*
CN1CCN(C(=O)c2ccc(S(=O)(=O)N(C)c3ccccc3)cc2)CC1	35	-10	-2	5	nt	12	nt
CCc1cccc(CC)c1NC(=S)NCCc1c(C)[nH]c2ccc(C)cc12	13	5	69*	17	3	-5	85*
CC(=O)NC(c1ccc(C(C)C)cc1)c1ccc2cccnc2c1O (centres undefined)	-8	5	57*	92*	?	57*	70*
CS(=O)(=O)Nc1cccc(NC(=O)C2Cc3c(-c4cccc(F)c4)ccnc3O2)c1 (centres undefined)	-11	-13	66*	67	nt	nt	64*
CCN1CCN(Cc2ccc(NC(=O)c3cc(NC(=O)c4ccc5n[nH]nc5c4)cc(OC)c3)cc2C(F)(F)F)CC1	5	-3	-10	-27	2	-18	nt
COc1ccccc1CCNC(=O)C1CCN(c2nnc(C)c3c(C)n(-c4ccc(C)cc4)nc23)CC1	-20	-35	89*	32	77*	-9	78*
CCOC(=O)N1CCN(S(=O)(=O)c2ccc(C(=O)NNc3nc4c(C)cc(C)cc4s3)cc2)CC1	-12	-7	56*	9	nt	nt	92*
N#C/C(=C\c1ccc(OCc2ccc(C(=O)O)cc2)cc1)C(=O)N1CCOCC1	-10	-6	71*	54	85*	84*	76*
COc1ccc(Oc2nc3ccccc3n(C)c2=O)cc1	4	-5	-10	4	5	9	nt
COc1cc2ccccc2cc1C(=O)N(CCN(C)C)c1nc2c(OC)ccc(OC)c2s1	42	-11	66*	-13	12	-11	67*
SMILES	CF NFkB inh	KKLEB cytotox	Peg3 prom inh-1	Shn3 3UTR inh	MITF TRPM1 inh	LMP1 NFkB inh	Peg3 prom inh-2
Cc1nn(-c2ccc(Cl)cc2)c(=O)c2ccccc12	-3	8	-181	-82	-11	-38	nt
O=C(Nc1ccccc1)NN(C(=O)CCl)c1ccccc1	70*	-34	100*	7	87*	47*	92*
OCCCn1c(C2CCCN2c2nc(-c3ccc(F)cc3)cs2)nc2cc(Cl)c(N3CCCCC3)cc21 (centres undefined)	11	0	56*	21	18	-6	21
CCc1nc2ccc(C(=O)N3CCN(C(=O)c4ccco4)CC3)cn2c1N(C)C(=O)c1cccc(OC)c1	5	-9	-3	-2	nt	nt	nt
CC12CCC(C(NC(=S)NN)C1=O)C2(C)C (centres undefined)	0	0	4	-5	-11	2	nt
CC1(Cc2ccc(Cl)c(Cl)c2)C(=O)Nc2ccc(S(=O)(=O)NC3CCCCC3)cc21 (centres undefined)	30	-8	69*	24	nt	nt	68*
CN(C)c1ccc(C=c2c3ccccc3n3c2cc(-c2ccccc2)[n+]3C)cc1	-145	-22	104*	?	95*	39	98*
NS(=O)(=O)c1ccc(CCNc2nn3c(-c4ccc(F)c(Cl)c4)cnc3s2)cc1	42	-12	67*	58	nt	nt	95*
CC(=O)N1CCN(c2ccc(S(=O)(=O)N3CCCCC3)cc2[N+](=O)[O-])CC1	9	-18	5	17	-6	9	nt
CCn1c(=O)c([N+](=O)[O-])c(NCCN(C)C)c2ccccc21	-4	-6	-5	-7	-4	2	nt
O=C(Nc1ccc(F)c(Cl)c1)c1cc(C2CCCCN2C(=O)c2ccccc2)on1 (centres undefined)	9	-2	20	4	nt	nt	nt
CCOc1ccc2nc(NC(=O)c3cccc(-c4cc5ccccc5oc4=O)c3)sc2c1	50*	-58*	89*	12	37	-2	-9
C=CCn1c(C)cc(C(=O)COc2ccc(C)nc2[N+](=O)[O-])c1C	14	2	61*	50	27	24	69*
